RPL19A-GFP yeast – modulators of TOR pathway RPL19A-GFP in S. cerevisiae; hit rate 0.3% among 330,000; percent response vs DMSO, % at 10 µM; AID 2025; S. cerevisiae RPL19A-GFP strain, flow cytometry, 3 h; active compounds read low;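 active means percent response vs DMSO below 50%; inconclusive means fewer than 70 events counted for the yeast strain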;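 further: median channel GFP fluorescence of the barcoded RPL19A-GFP strain; lower means less RPL19A-GFP as with rapamycin TOR inhibition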
MEP2-GFP yeast – modulators of TOR pathway MEP2-GFP in S. cerevisiae. S. cerevisiae MEP2-GFP strain, flow cytometry GFP, 3 h; 100% = DMSO control level. GFP response vs DMSO, % at 10 µM. hit rate 0.51% among 330,000;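 active means GFP response versus DMSO above a set limit, roughly screen mean plus 3 SD, cut at about 180% in these data; inconclusive means fewer than 70 cells counted for a yeast strain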;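 further: median GFP fluorescence of the barcode-gated MEP2-GFP cells per well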
CIT2 TOR yeast – yeast TOR pathway CIT2-GFP modulation; GFP response vs DMSO, % at 10 µM; S. cerevisiae CIT2-GFP strain, flow cytometry, 3 h; 100 means same as DMSO wells; hit rate 0.065% among 320,000;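 active means GFP response relative to DMSO above a set limit, near the screen mean plus 3 SD, cut at about 150% in these data; inconclusive means Fewer than 70 cells measured for a yeast strain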;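 further: ratio of well median GFP fluorescence to mean of DMSO wells on the plate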
LAP4-GFP MLPCN – alters LAP4-GFP fluorescence in TOR pathway yeast screen. S. cerevisiae LAP4-GFP multiplex, flow cytometry GFP, 3 h; median GFP as percent of DMSO wells. GFP response vs DMSO, % at 10 µM. hit rate 0.34% among 320,000;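 active means GFP response vs DMSO above a set limit, about the screen mean plus 3 SD, cut at about 150% in these data; inconclusive means under 70 cell events counted for the yeast strain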
AGP1-GFP MLPCN – modulators of TOR pathway AGP1-GFP in S. cerevisiae; GFP response vs DMSO, % at 10 µM; S. cerevisiae AGP1-GFP multiplex flow cytometry, 3 h; GFP as percent of DMSO wells; hit rate 0.02% among 320,000;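 active means GFP response relative to DMSO above a set limit, near screen average plus 3 SD, cut at about 150% in these data; inconclusive means fewer than 70 cells counted for the yeast strain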;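 further: median GFP channel fluorescence of the gated AGP1 strain per well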
Myeloid diff 2 – myeloid differentiation induction; ER-HoxA9 myeloid progenitors, lysozyme-GFP differentiation, flow cytometry; calls only at 10 µM; hit rate 1% among 360,000;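 active means normalized GFP-positive differentiation at or above the plate's own cutoff, the solvent-only control mean plus 3 SD; inconclusive means no clear call, values can overlap the other calls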;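 further: cells exposed to compound for four days before flow analysis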
Large screens that a line does not name were inactive; ! = not confirmed by another sample; [ ] = dose if it differs, or a comment. A selection: hits, their analogues and other compounds. The true share with any hit is near 1.8%.

CC1=C(C)CC(C(=O)NCC(=O)c2ccccc2)C(C(=O)O)C1 (configuration not stated)	none
COc1ccc2c(C=Nc3c(C)n(C)n(-c4ccccc4)c3=O)c(O)n(Cc3ccco3)c(=O)c2c1	Myeloid diff 2 active!
COc1ccccc1CNC(=O)CN1NS(=O)(=O)c2ccccc2C1=O	none
CN(C)c1ccc(CNS(=O)(=O)c2csc(C(N)=O)c2)cc1	RPL19A-GFP yeast 33.4[may fluoresce violet], CIT2 TOR yeast inconclusive
Cc1ccc2nsnc2c1NC(=O)c1ccc(-c2cc(Cl)ccc2Cl)o1	none (no result: AGP1-GFP MLPCN)
COc1ccc(Oc2c(OC)cc(NCc3ccc(CN)cc3)c3ncccc23)cc1	Myeloid diff 2 active (no result: RPL19A-GFP yeast, MEP2-GFP yeast, CIT2 TOR yeast, LAP4-GFP MLPCN, AGP1-GFP MLPCN)
CC(=O)Nc1ccc(S(=O)(=O)N2CCN(S(=O)(=O)N3CCC(C)CC3)CC2)cc1	none
COc1ccc(NC(C)=[N+](C)CCNS(=O)(=O)c2ccc(Cl)cc2)cc1Cl	none
CC(=O)Nc1sc(/C(C#N)=C/c2ccc(Cl)c(Cl)c2)nc1-c1ccc(C)cc1	Myeloid diff 2 active (no result: RPL19A-GFP yeast, MEP2-GFP yeast, CIT2 TOR yeast, LAP4-GFP MLPCN, AGP1-GFP MLPCN)
Fc1ccc(C2CCCCN2Cc2nc(CC3CC3)no2)cc1 (configuration not stated)	none
Cc1oc2ccccc2c1-c1cn2c(n1)SCC2	RPL19A-GFP yeast 11.4[may fluoresce violet], MEP2-GFP yeast inconclusive, CIT2 TOR yeast inconclusive, AGP1-GFP MLPCN inconclusive
Cc1ccc(F)cc1NC(=O)CSc1nc(Nc2ccccc2)nc(N2CCOCC2)n1	Myeloid diff 2 active
CCOC(=O)C1(CCCc2ccccc2)CCN(C(=O)c2cc(C)nn2CC)CC1	MEP2-GFP yeast 615.2, CIT2 TOR yeast 151.1
Cc1ccc(OCCCCn2ccnc2C)c(C)c1	MEP2-GFP yeast 196
COc1ccc(N2CCN(CCNC(=O)Nc3ccc(C)cc3Cl)CC2)cc1	RPL19A-GFP yeast 27.5[may fluoresce violet], MEP2-GFP yeast 400.3[may fluoresce violet], CIT2 TOR yeast inconclusive, AGP1-GFP MLPCN inconclusive
Cc1cc(C)n(-c2cccc(CN(C)Cc3nc(-c4cnccn4)no3)c2)n1	none
O=C1c2cccc3c(N4CCCCC4)ccc(c23)C(=O)N1CCO	none
CCN(CC(=O)Nc1c(F)cccc1F)C(=O)c1cccc(S(=O)(=O)NCc2ccccc2)c1	none
CC(Oc1ccc(Cl)cc1Cl)C(=O)NC1=NN(c2ccccc2)C(=O)C1 (configuration not stated)	LAP4-GFP MLPCN 157
O=C(C1CC1)N1CCc2cc(Br)cc(S(=O)(=O)NCc3ccccn3)c21	RPL19A-GFP yeast 42[may fluoresce violet], MEP2-GFP yeast 202[may fluoresce violet], CIT2 TOR yeast inconclusive, AGP1-GFP MLPCN inconclusive
CC(C)[C@H](NC(=O)c1ccc(Cl)c([N+](=O)[O-])c1)C(=O)O	none
COc1ccc(C)cc1NC(=O)CN1C(=O)c2ccccc2S1(=O)=O	none
Cc1ccc(NC(=O)CN2CCC(Cc3ccccc3)CC2)cc1S(=O)(=O)N(C)C	Myeloid diff 2 active
N#Cc1c(-c2ccccc2Cl)c2c([nH]c1=O)-c1ccccc1OC2	none
CCCC/C=C/C(NC(=O)CCc1ccccc1)c1ccccc1 (configuration not stated)	Myeloid diff 2 active
NNC(=O)c1cccc(COc2ccccc2Br)c1	Myeloid diff 2 active
CCOc1[nH]n(-c2ccc(Cl)cc2)c(=O)c1C=Nc1ccc(OC)cc1	Myeloid diff 2 active
Cc1cccn2c(=O)c3cc(C(=O)NCCN4CCOCC4)c(=N)n(CCCN4CCOCC4)c3nc12	MEP2-GFP yeast 224[may fluoresce violet], CIT2 TOR yeast inconclusive
CCOc1cc(N2CCOCC2)c(OCC)cc1NC(=O)C(NC(=O)c1ccco1)C(C)C (configuration not stated)	MEP2-GFP yeast 269 (no result: RPL19A-GFP yeast)
CCCCN(C)CCCNC(=O)CN1N=C(c2ccc(Cl)cc2)CCC1=O	none
O=C(CCCCCn1c(=S)[nH]c2cc3c(cc2c1=O)OCO3)N1CCN(c2ccccc2)CC1	none
CN(C)/C=C/C(=O)c1cnc(-c2ccccc2)s1	LAP4-GFP MLPCN 156.4[may fluoresce violet] (no result: CIT2 TOR yeast)
CC(Nc1cc(C)cc(C)c1)=[N+](C)CCNS(=O)(=O)c1ccc(Cl)cc1	CIT2 TOR yeast 152[may fluoresce green]
Cc1c(C(=O)Nc2ccccc2)cnn1-c1ccccc1	LAP4-GFP MLPCN 155
O=C(O)c1ccc(SCc2cnc(Cl)s2)cc1	LAP4-GFP MLPCN 178.8
CN(C)c1ccc(-n2cccc2/C=C/[N+](=O)[O-])cc1	LAP4-GFP MLPCN 154.8

High-throughput results (PubChem)
